Measured values published in PubChem BioAssay AID1863 (Southern Research Specialized Biocontainment Screening …, 2009).
About 480 (0.16%) of roughly 300,000 compounds were called active.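 The calls were made as follows: active = inhibition over 29.93%, a cutoff 3 SD above the screen mean, later confirmed by dose response; inconclusive = inhibition over 29.93% but no dose response follow-up; inactive = inhibition at most 29.93% or unconfirmed.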 These entries were drawn from the full list. Measured potencies and affinities stand elsewhere.

Assay: inhibitors of PhoP regulon expression, primary screen, Salmonella Typhimurium, GFP reporter (AID 1863);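 also: 0% = low Mg2+ inducing control and 100% = high Mg2+ repressing control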
Settings: S. Typhimurium PhoP-regulated promoter GFP reporter, 4 h; at 50 µM; active compounds read high

inhibition, inactive:
Cn1c(=O)c(=O)n(C)c2cc(S(=O)(=O)N3CCN(c4cccc(C(F)(F)F)c4)CC3)ccc21 -8.38%
COc1cccc(N(CC(=O)NC(C)c2ccccc2)S(C)(=O)=O)c1 (stereo unspecified) -3.79%
Nc1nnc(CC(=O)N/N=C/c2ccccc2OCc2ccccc2F)s1 2.44%
COC(=O)[C@H](CCSC)NC(=O)Nc1ccc(C)cc1 -5.05%
CSCC[C@H](NC(=O)Nc1ccc(S(N)(=O)=O)cc1)C(=O)O -5.86%
COc1cccc(OCc2cc(C(=O)N3CCN(c4ccccc4O)CC3)no2)c1 8.64%
CCCOc1ccc(C(=O)O)cc1 -6.14%
CCOc1ccc(C(=O)C(CCC(CN(C)C)C(=O)c2ccc(OCC)cc2)CN(C)C)cc1 (stereo unspecified) 17.1%
COCCn1c(SCC(=O)N2CCCCC2)nc2c([nH]c3ccccc32)c1=O -1.34%
COc1ccc(C(=O)N/N=C/c2cc(Br)ccc2O)cc1OC -7.66%
O=C(N/N=C/c1cc(Br)c(O)c(Br)c1O)c1cccnc1 -3.91%
O=C(N/N=C/c1cc(Br)c(O)c(Br)c1)c1cccnc1 -1.14%
O=C(N/N=C/c1ccccc1O)c1ccncc1 -5.2%
O=C(N/N=C/c1ccc(Cl)cc1Cl)c1ccncc1 3.86%
O=C(N/N=C/c1cc(Br)ccc1O)c1ccncc1 3.11%
Cc1ccc(C(=O)N/N=C\c2cc3c(cc2Br)OCO3)cn1 1.38%
O=C(N/N=C/c1ccc(O)c([N+](=O)[O-])c1)c1ccncc1 -0.43%
Cc1nc2c3ccccc3nc(SCC(=O)N3CC(C)CC(C)C3)n2n1 (stereo unspecified) 4.78%
Cc1ccc2oc(=O)c3cnn(CC(=O)N4CCCc5ccccc54)c3c2c1 -8.23%
Cc1cccc(NC(=O)CNC(=O)N2CC(=O)Nc3ccccc32)c1C -2.45%
Cc1cccc(C(=O)Nc2nnc(SCC(=O)NC3CC3)s2)c1 -3.7%
CS(=O)(=O)N1CCc2ccc(NC(=O)C3CCCO3)cc2C1 (stereo unspecified) 4.89%
Cc1ccc(S(=O)(=O)/N=C(/c2ccc(F)cc2)N2CCOCC2)cc1 -3.33%
CCOC(=O)C1CCN(c2ncnc3nc[nH]c23)CC1 0.02%
Cc1ccc(OCCC(=O)OCC(=O)Nc2ccccc2)cc1 1.27%
O=C(N/N=C/c1cc([N+](=O)[O-])ccc1O)C1CCCCC1 1.18%
O=C(N/N=C/c1cc(Cl)ccc1O)c1ccc(Br)cc1 4.94%
O=C(N/N=C/c1cccnc1)c1cccc(Cl)c1 -1.41%
O=C(N/N=C/c1coc2ccc(Cl)cc2c1=O)c1ccncc1 7.37%
O=C(N/N=C/c1cc([N+](=O)[O-])ccc1O)C1C2CCCCC21 (stereo unspecified) -0.31%
O=C(N/N=C/c1coc2ccc(Cl)cc2c1=O)c1ccc(O)cc1 10.4%
